In PubChem BioAssay (EPA / NIEHS):
Results filed as inconclusive are left out. Calls of active or inactive are those of the source. How the source made its calls, unless noted: active means hit-call score of the fitted dose curve at least 0.9, where 1 is the maximum; inactive means score below 0.9.

Legend:
[1] = CCTE_Shafer_MEA_dev_firing_rate_mean: CCTE's Neural Network Formation Assay for Mean Firing Rate, Shafer Lab (AID 2284031)
Summary of the method: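 Rat primary cortical neurons were seeded on multielectrode arrays and treated from plating through day 12, with redosing at each feed. Spontaneous spiking was recorded four times; mean firing rate AUC was fitted downward against DMSO.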

[2] = CCTE_Shafer_MEA_dev_per_burst_spike_percent: CCTE's Neural Network Formation Assay for Percent of Spikes in a Burst, Shafer Lab (AID 2284032)
Summary of the method: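 Rat primary cortical neurons on 16-electrode MEA wells, dosed from plating day 0 for 12 days with renewal on DIV 5 and 9; spikes-in-bursts percentage averaged over bursting electrodes, collapsed as AUC across days 5, 7, 9, 12; loss direction versus DMSO.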

[3] = CCTE_Shafer_MEA_dev_active_electrodes_number: CCTE's Neural Network Formation Assay for Number of Active Electrodes, Shafer Lab (AID 2284040; active means hit-call score of the fitted dose curve at least 0.9, where 1 is the maximum)
Summary of the method: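 Primary rat cortical neurons on 16-electrode MEA wells, exposed from day 0 through day 12 with compound renewed at DIV 5 and 9 feeds. Active electrodes (mean firing ≥5 spikes/min) counted at DIV 5, 7, 9, 12; trapezoidal AUC across days, loss-of-signal versus DMSO.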

[4] = CCTE_Shafer_MEA_dev_burst_rate: CCTE's Neural Network Formation Assay for Burst Rate, Shafer Lab (AID 2284042)
Summary of the method: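 Rat primary cortical cultures on PEI/laminin MEA; compound from plating, re-dosed at DIV 5, 9 media change. Single-electrode bursts/recording length, well mean of active electrodes; AUC over DIV 5–12 recordings; loss-of-signal vs DMSO.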

[5] = CCTE_Shafer_MEA_dev_bursting_electrodes_number: CCTE's Neural Network Formation Assay for Number of Bursting Electrodes, Shafer Lab (AID 2284043; active means hit-call score of the fitted dose curve at least 0.9, where 1 is the maximum)
Summary of the method: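 Primary rat cortical neurons were cultured on PEI-coated 48-well MEA plates (16 electrodes/well) and exposed from plating through day 12, with compound renewed at feeds on DIV 5 and 9. Electrodes bursting ≥1 per 2 min were counted on DIV 5, 7, 9, 12; trapezoidal AUC taken.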

[6] = CCTE_Shafer_MEA_dev_per_burst_interspike_interval: CCTE's Neural Network Formation Assay for Burst Interspike Interval, Shafer Lab (AID 2284044)
Summary of the method: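 Readout is the average time between spikes inside single-electrode bursts, taken as a well mean across bursting electrodes. Cortical neurons from rat developed networks on MEA plates under continuous 12-day exposure; recordings on days 5, 7, 9 and 12 were integrated by trapezoidal AUC.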

[7] = CCTE_Shafer_MEA_dev_interburst_interval_mean: CCTE's Neural Network Formation Assay for Mean Interburst Interval, Shafer Lab (AID 2284046);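 further: well-mean interburst interval of bursting electrodes as AUC over four recording days; curve fitted for decrease in interburst interval relative to DMSO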
Summary of the method: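 Rat cortical neurons, 1.5 x 10^5 cells/well, 48-well MEA; compound from day 0 through DIV 12, media and treatment renewed DIV 5/9. Recordings DIV 5, 7, 9, 12; well-mean interburst interval → trapezoidal AUC, loss direction vs DMSO.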

[8] = CCTE_Shafer_MEA_dev_inter_network_spike_interval_mean: CCTE's Neural Network Formation Assay for Mean Inter-network Spike Interval, Shafer Lab (AID 2284047)
Summary of the method: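 Primary rat cortical neurons on PEI-coated 48-well MEAs (16 electrodes/well) were exposed from plating day 0 to DIV 12, with dosing renewed at DIV 5 and 9. Recordings at DIV 5, 7, 9, 12 were collapsed by trapezoidal AUC, loss-of-signal fit vs DMSO.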

[9] = CCTE_Shafer_MEA_dev_network_spike_number: CCTE's Neural Network Formation Assay for Number of Network Spikes, Shafer Lab (AID 2284048)
Summary of the method: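 Primary rat cortical neurons were seeded at 1.5 x 10^5 cells/well on PEI-coated 16-electrode MEA wells with laminin, exposed from plating day 0, compound renewed at DIV 5 and 9. Network spikes were recorded on days 5, 7, 9, 12 and summarized as trapezoidal AUC versus DMSO.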

[10] = CCTE_Shafer_MEA_dev_network_spike_peak: CCTE's Neural Network Formation Assay for Mean Number of Electrodes in Network Spike, Shafer Lab (AID 2284049)
Summary of the method: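 Continuous 12-day exposure of rat cortical cultures, starting at plating, on MEA plates. Endpoint: electrodes participating in network-spike peaks, AUC across DIV 5–12, DMSO as negative control.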

[11] = CCTE_Shafer_MEA_dev_network_spike_duration_std: CCTE's Neural Network Formation Assay for Standard Deviation of Network Spike Duration, Shafer Lab (AID 2284052);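 further: area under curve of spike duration SD across recording days 5 to 12; hits are decreases in network spike duration SD versus DMSO vehicle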
Summary of the method: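 Rat cortical cultures, 1.5 x 10^5 cells/well, exposed continuously from plating to DIV 12 with media/compound renewal at DIV 5, 9. Spontaneous activity recorded DIV 5/7/9/12, AxIS adaptive spike detector; AUC across days; negative direction vs DMSO.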

[12] = CCTE_Shafer_MEA_dev_per_network_spike_spike_number_mean: CCTE's Neural Network Formation Assay for Mean Number of Spikes in a Network Spike, Shafer Lab (AID 2284053)
Summary of the method: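 Rat cortical primary cultures on 48-well MEA; compound from day 0, re-dosed with full media change DIV 5, 9. Recorded DIV 5, 7, 9, 12; spikes in 0.05 s window at network-spike peak ÷ total network spikes; AUC; loss vs DMSO.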

[13] = CCTE_Shafer_MEA_dev_per_network_spike_spike_percent: CCTE's Neural Network Formation Assay for Percent of Spikes in a Network Spike, Shafer Lab (AID 2284054)
Summary of the method: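 Primary rat cortical neurons on 16-electrode MEA wells (PEI-coated, laminin at plating), exposed from day 0 with renewal at DIV 5 and 9; spikes within 0.05 s of network-spike peaks over total spikes, AUC across days 5, 7, 9, 12.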

[14] = UKN2_HCS_IMR90_neural_migration: University of Konstanz (UKN) Leist Lab Neural Crest Cell Migration Assay in human induced IMR90 Pluripotent Stem Cells (UKN2) (AID 2284204); conditions: actives raise or lower the signal
Summary of the method: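 iPSC-derived IMR90 neural crest cells on PLO/laminin/fibronectin were seeded around silicone stoppers; after stopper removal, migration in N2-S medium with EGF and FGF ran 24 h before 24 h chemical exposure. Calcein-AM/Hoechst high-content imaging; bidirectional fit versus DMSO.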

[15] = IUF_NPC1b_proliferation_BrdU_72hr: Leibniz Research Institute for Environmental Medicine (IUF) 72-hour Neural Progenitor Cell Bromodeoxyuridine (BrdU) Proliferation Assay (NPC1b) (AID 2284207)
Summary of the method: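 hNPC spheres (primary, GW 16-19 fetal cortex), single sphere/well, EGF+FGF medium; 72 h compound, no renewal; BrdU pulse last 16 h; luminescent ELISA; activity vs DMSO baseline; growth-factor withdrawal as positive control.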

[16] = IUF_NPC1a_proliferation_area_72hr: Leibniz Research Institute for Environmental Medicine (IUF) 72-hour Neural Progenitor Cell Proliferation Area Assay (NPC1a) (AID 2284208)
Summary of the method: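 hNPC spheres (human fetal cortex, GW 16-19), one per poly-Hema U-bottom well; EGF+FGF medium; dosed day 0, no re-dosing; 72 h, 37C, 5% CO2; phase-contrast sphere area; DMSO = baseline; minus-GF = positive ctrl.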

[17] = IUF_NPC1_viability_72hr: Viability Assessment at 72 hours in the Leibniz Research Institute for Environmental Medicine (IUF) Neural Progenitor Cell Proliferation Assay (NPC1) (AID 2284209)
Summary of the method: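 hNPC spheres, 1/well, EGF+FGF medium, 37C/5% CO2; dosed day 0, 72 h, no re-dosing. Resazurin reduction (alamar blue) fluorescence; DMSO = negative control/baseline; growth-factor-free wells as positive control.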

[18] = CCTE_Mundy_HCI_Cortical_Synap_Neur_Matur_NeuriteSpotCountPerNeuriteLength: CCTE's Synaptogenesis and Neurite Maturation Assay in rat cortical cells for Neurite Spot Count per Neurite Length, Mundy Lab (AID 2284210)
Summary of the method: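 Rat primary cortical cultures, glia arrested with AraC at DIV 5, were dosed with media change at DIV 7 and fixed at DIV 12. Synaptophysin puncta per MAP2-labelled neurite length were quantified by high-content imaging versus DMSO.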

[19] = CCTE_Mundy_HCI_Cortical_Synap_Neur_Matur_BPCount: CCTE's Synaptogenesis and Neurite Maturation Assay in rat cortical cells for Branch Point Count, Mundy Lab (AID 2284211)
Summary of the method: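 Rat primary cortical cultures, AraC added DIV 5; chemicals dosed DIV 7 through DIV 12. Fixed cells stained for MAP2, synaptophysin and Hoechst; neurite branch points counted by automated high-content imaging, fitted relative to DMSO.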

[20] = CCTE_Mundy_HCI_Cortical_NOG_NeuriteCount: CCTE's Neurite Outgrowth Assay in rat cortical cells for Neurite Count, Mundy Lab (AID 2284212);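 further: cells fixed about two days after chemical exposure began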
Summary of the method: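 Neurite number per cell from high-content imaging of betaIII-tubulin immunostaining, with Hoechst nuclear counterstain.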

CC(C)c1nn(C(=O)NC(C)(C)C)c(=O)n1N
outcome [1]: inactive | outcome [2]: inactive | outcome [3]: inactive | outcome [4]: inactive | outcome [5]: inactive | outcome [6]: inactive | outcome [7]: inactive | outcome [8]: inactive | outcome [9]: inactive | outcome [10]: inactive | outcome [11]: inactive | outcome [12]: inactive | outcome [13]: inactive | outcome [14]: inactive | AC50 [15]: 2.01 µM (active) | outcome [16]: inactive | outcome [17]: inactive | outcome [18]: inactive | outcome [19]: inactive | outcome [20]: inactive
